CCT chaperon mod = changes cytosolic chaperonin activity. purified chaperonin ATPase assay, HTRF ADP detection, 30 min. activity change, % (test concentration not listed), hits read low. hit rate 0.3% among 360,000; in the data active = activity change below about -30%
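ATPase activity: ADP formed was measured by HTRF Transcreener (665/615 nm ratio) after 30 min at 37 deg C with 10 uM ATP. Compounds screened at one 76 uM concentration against 40 or 20 nM TRiC in Tris pH 7.4/KCl/MgCl2/DTT buffer.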
RXFP1 antagonist = blocks the human relaxin receptor RXFP1; HEK293-RXFP1, relaxin-stimulated cAMP HTRF, 30 min; active compounds read low; activity change, negative = inhibition, % at 57.5 µM; hit rate 0.59% among 350,000;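 active = activity change of -60% or lower, but not beyond a set lower limit; inconclusive = change between -60% and -40%, or beyond the set limit; inactive = change above -40%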
Target sequence (Q9HBX9 whole entry, looked up): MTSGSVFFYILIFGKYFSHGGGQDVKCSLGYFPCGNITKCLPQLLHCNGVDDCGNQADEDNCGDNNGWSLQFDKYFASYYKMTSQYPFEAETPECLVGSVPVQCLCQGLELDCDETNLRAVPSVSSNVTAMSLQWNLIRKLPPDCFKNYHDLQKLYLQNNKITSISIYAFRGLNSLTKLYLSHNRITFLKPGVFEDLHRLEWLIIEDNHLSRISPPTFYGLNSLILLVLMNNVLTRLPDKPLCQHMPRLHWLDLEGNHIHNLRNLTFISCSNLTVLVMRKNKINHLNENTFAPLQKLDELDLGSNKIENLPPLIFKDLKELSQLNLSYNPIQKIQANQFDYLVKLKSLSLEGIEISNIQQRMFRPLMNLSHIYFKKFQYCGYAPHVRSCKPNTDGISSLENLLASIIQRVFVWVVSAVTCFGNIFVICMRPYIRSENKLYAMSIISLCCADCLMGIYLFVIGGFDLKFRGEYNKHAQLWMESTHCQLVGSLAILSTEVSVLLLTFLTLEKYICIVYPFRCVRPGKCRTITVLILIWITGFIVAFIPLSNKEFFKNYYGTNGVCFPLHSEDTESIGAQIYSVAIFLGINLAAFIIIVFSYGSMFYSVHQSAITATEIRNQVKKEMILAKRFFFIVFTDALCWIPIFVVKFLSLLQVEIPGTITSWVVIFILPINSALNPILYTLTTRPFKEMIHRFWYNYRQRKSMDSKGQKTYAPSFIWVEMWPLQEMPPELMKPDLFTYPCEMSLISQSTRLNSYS
gsp antagonist = antagonizes gsp, the McCune-Albright syndrome mutation; Potency, µM (series often up to 76.9 µM), hits mostly inhibitors; hit rate 0.4% among 340,000; gsp-mutant cells, cAMP HTRF, 30 min; calls by dose curve; cell line not stated here;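 also: intracellular cAMP measured with PDE inhibitor Ro 20-1724 present during compound exposure; nearly all actives have a fitted effect of over 65% in size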
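Measurement of cellular cAMP by homogeneous time-resolved fluorescence following a 30 min compound exposure at 37C. The PDE inhibitor […] was present throughout; the assay buffer was DPBS with 0.05% BSA and 0.005% Tween 20.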
Mm-Cpn inhibitor = blocks the Methanococcus maripaludis chaperonin Mm-Cpn; purified Mm-Cpn ATPase, ADP Transcreener TR-FRET; Potency, µM (top dose mostly 76.9 µM), hits mostly inhibitors; hit rate 0.031% among 330,000; also: nearly all actives have a fitted effect of over 80% in size
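Compound-treated chaperonin, 25 nM final, turns over 10 uM ATP at 37°C for 30 min following a 10 min preincubation; ADP generated competes with ADP-d2 for Eu-cryptate antibody, lowering FRET.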
gsp ag = gsp mutant agonism; gsp mutant cells, cAMP HTRF, 30 min; AID 624287; Potency, µM (titrated, usually from 76.9 µM), actives largely listed as activators; hit rate 0.13% among 340,000; active = well fitted activation curve with a large enough effect; inconclusive = small, poorly fitted or top-dose-only effect, or another doubt; inactive = no such curve, though single readings can be large or run the other way; cell line not stated here;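 also: phosphodiesterase inhibitor Ro 20-1724 added with compounds to block cAMP breakdown; nearly all actives have a fitted effect of over 60% in size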
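Cells stably selected in G418 were plated at 2000/well, grown 16-24 hr, then given compounds in DMSO with the PDE inhibitor […] (300 uM solution added) for 30 min at 37C; cAMP was read by HTRF.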
RXFP1 ag = activates the human relaxin receptor RXFP1 | Q9HBX9 | HEK293T-RXFP1 cAMP TR-FRET, 30 min; response scale: percent of porcine relaxin response, buffer zero | hit rate 0.3% among 370,000 | Potency, µM (doses to about 57.5 µM), hits mostly activators; also: nearly all actives have a fitted effect of over 60% in size
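HEK293T cells stably expressing RXFP1 were pretreated with the PDE4 inhibitor Ro 20174, exposed to compounds for 30 min at 37C, lysed, and cAMP was read by TR-FRET. Data normalized to buffer (basal) and 29 nM porcine relaxin (100%).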
Each line names hits and unclear results; the compound was inactive in the other large screens. Shown are actives, neighbours in structure and some others; about 1.2% of the full set was active somewhere. Unless noted, calls follow the shape of the dose curve; as a rule, active = well fitted curve in the direction sought with a large enough effect; inconclusive = small, poorly fitted or top-dose-only effect, or another doubt; inactive = no such curve, though single readings can be large; an effect the other way counts as inactive or inconclusive.

CC(C)c1ccc(NC(=O)c2cnc3sc(N4CCCC4)nn3c2=O)cc1	RXFP1 ag inconclusive (no result: CCT chaperon mod, gsp antagonist, Mm-Cpn inhibitor, gsp ag)
CC(=O)N(C(C)=O)N1C(=O)/C(=C/c2ccc(Cl)cc2)SC1=S	RXFP1 antagonist -109
CCCCn1c(N)c(N(CC(C)C)C(=O)c2cccc(S(=O)(=O)N3CCCCC3)c2)c(=O)[nH]c1=O	none
Cc1ccc(C)c(S(=O)(=O)c2nnn3c2nc(NCc2ccc4c(c2)OCO4)c2sccc23)c1	none (no result: CCT chaperon mod, gsp antagonist, Mm-Cpn inhibitor, gsp ag)
COc1cc(/C=C2\COC/C(=C\c3cc(OC)c(OC)c(OC)c3)C2=O)cc(OC)c1OC	RXFP1 antagonist -62.8, gsp antagonist inconclusive
COc1ccc(Br)cc1CN(C)C(=O)CNC(=O)c1ccc2ccccc2c1	gsp antagonist 32µM
CCOC(=O)C(=O)Nc1ccc(F)cc1	CCT chaperon mod -84
O=c1cc(-c2ccccc2Cl)oc2ccc([N+](=O)[O-])c(O)c12	none (no result: RXFP1 antagonist)
O=C(COc1c(Br)cc(Br)c2cccnc12)N1CCCCC1	gsp ag 6.31µM, RXFP1 ag inconclusive
CCOC(=O)C(=Cc1ccc(Br)cc1)C(=O)OCC	RXFP1 antagonist -96
c1cc2[nH]snc2c2nc(C3CC3)nc12	gsp ag 25.1µM
O=C(Cc1ccccc1)NN1C(=O)/C(=C/c2ccc(C(=O)O)cc2)SC1=S	CCT chaperon mod -35.1
CC(=O)NC(=S)Nc1sc2c(c1C#N)CCCCC2	CCT chaperon mod -30.8, gsp antagonist inconclusive
O=C(/C=C/c1ccc(F)cc1)c1ccc(N2CCOCC2)cc1	none
Cc1ccc(C)c(N(CC(=O)Nc2ccc(-c3nc4ccc(C)cc4s3)cc2)S(C)(=O)=O)c1	none
N#CNC(=Nc1ccccc1)SCc1ccc(C(=O)O)cc1	none
CCOC(=O)C1=C(C)N(C)C(C)=C(C(=O)OCC)C1c1ccc(Cl)cc1	RXFP1 antagonist -61
CCCCN(C)CCCNC(=O)c1cn(CC)c2ccc(S(=O)(=O)N3CCc4ccccc4C3)cc2c1=O	CCT chaperon mod -59 (no result: gsp antagonist)
OC1(c2ccccc2)CCNCC1	none (no result: CCT chaperon mod, gsp antagonist, Mm-Cpn inhibitor, gsp ag, RXFP1 ag)
Cn1c(CN2CCCCC2)nc2cc(NC(=O)c3ccc(Cl)cc3)ccc21	CCT chaperon mod -48
Cc1ccc2nc(N3C(=O)C(O)=C(C(=O)c4cc5ccccc5o4)C3c3cccs3)sc2c1 (stereo not given)	none
C#CCOc1ccccc1/C=N/NC(=O)c1ccccc1OCc1ccccc1	gsp antagonist 12.6µM
CC(=O)c1c(C)[nH]c(C(=O)Nc2ccc(Cl)c(S(=O)(=O)N(C)C)c2)c1C	RXFP1 ag inconclusive
O=C(O)c1ccc(N2C(=O)c3cccc4c(C(=O)O)ccc(c34)C2=O)cc1	gsp ag 20µM, RXFP1 ag inconclusive
O=C1Nc2ccc(Br)cc2/C1=C/C(=O)c1ccc2c(c1)OCO2	RXFP1 antagonist -84.0
O=C(c1ccc(Cl)cc1Cl)N1CCN(c2ccccn2)CC1	CCT chaperon mod -33
COc1ccc(C)cc1S(=O)(=O)N(CC(=O)O)c1ccc(F)cc1	CCT chaperon mod -33.3 (no result: Mm-Cpn inhibitor)
O=C(Nc1ccc(Nc2ccccc2)cc1)C1CC1	none
CC(NC(=O)OC(C)(C)C)C(=O)NC(CCC(=O)OCc1ccccc1)C(N)=O (stereo not given)	CCT chaperon mod -60.2
CN(Cc1ccccc1)C(=S)Nc1ccc(OC(F)F)cc1	none
CN1C(=O)C2CCCCN2c2ccc(C(=O)NCc3ccccc3Br)cc21 (stereo not given)	none (no result: CCT chaperon mod, gsp antagonist, Mm-Cpn inhibitor, gsp ag)
O=C(CC(=O)c1ccccc1O)c1ccc(F)cc1	gsp antagonist 39.8µM, gsp ag inconclusive
COc1ccc(NC(=O)N(C)C[C@H]2OCCCC[C@@H](C)Oc3ccc(N(C)C)cc3C(=O)N([C@H](C)CO)C[C@@H]2C)cc1	none (no result: gsp antagonist, Mm-Cpn inhibitor, RXFP1 ag)
CC(C)OC(=O)OCOP(=O)(CO[C@H](C)Cn1cnc2c(N)ncnc21)OCOC(=O)OC(C)C	none (no result: CCT chaperon mod, gsp antagonist, Mm-Cpn inhibitor, gsp ag, RXFP1 ag)
C[C@@H]1CCCCO[C@@H](CN(C)C(=O)Nc2ccccc2)[C@@H](C)CN([C@H](C)CO)C(=O)c2cc(N(C)C)ccc2O1	gsp ag 14.1µM (no result: gsp antagonist, Mm-Cpn inhibitor, RXFP1 ag)
COc1ccc(C(=O)/C=C2\C(=O)Nc3ccc(Br)cc32)cc1	RXFP1 antagonist -75.0 (no result: Mm-Cpn inhibitor, RXFP1 ag)
Cc1ccc(-n2c(CCC(=O)O)ccc2-c2cccs2)cc1Cl	none (no result: CCT chaperon mod, gsp antagonist, Mm-Cpn inhibitor, gsp ag)
O=C(OCc1cc(=O)n2cc(Br)ccc2n1)C1COc2ccccc2O1 (stereo not given)	gsp ag 10µM

Bioassay records deposited in PubChem by National Center for Advancing Translational Sciences (NCATS).
